# Results published in PubChem BioAssay (NCATS).
# Unmarked numbers belong to inactive results. Inconclusive results are not listed. The source made the active and inactive calls. Unless noted, calls come from the whole dose curve; as a rule, active = well fitted curve in either direction with a large enough effect (not every such curve was filed as active); inconclusive = small, poorly fitted or top-dose-only effect, or another doubt; inactive = flat fitted curve, though single readings scatter.
# Experiments:
# [1] = target: Lysosomal acid glucosylceramidase (Homo sapiens) (UniProt P04062); test: Glucocerebrosidase-p2 (AID 348; in the data active = potency below about 10 µM; note: potency is the fitted concentration of half-maximal effect); conditions: purified GBA, blue fluorogenic substrate, 40 min
# Lysosomal acid glucosylceramidase (Homo sapiens), sequence (P04062 whole entry, looked up): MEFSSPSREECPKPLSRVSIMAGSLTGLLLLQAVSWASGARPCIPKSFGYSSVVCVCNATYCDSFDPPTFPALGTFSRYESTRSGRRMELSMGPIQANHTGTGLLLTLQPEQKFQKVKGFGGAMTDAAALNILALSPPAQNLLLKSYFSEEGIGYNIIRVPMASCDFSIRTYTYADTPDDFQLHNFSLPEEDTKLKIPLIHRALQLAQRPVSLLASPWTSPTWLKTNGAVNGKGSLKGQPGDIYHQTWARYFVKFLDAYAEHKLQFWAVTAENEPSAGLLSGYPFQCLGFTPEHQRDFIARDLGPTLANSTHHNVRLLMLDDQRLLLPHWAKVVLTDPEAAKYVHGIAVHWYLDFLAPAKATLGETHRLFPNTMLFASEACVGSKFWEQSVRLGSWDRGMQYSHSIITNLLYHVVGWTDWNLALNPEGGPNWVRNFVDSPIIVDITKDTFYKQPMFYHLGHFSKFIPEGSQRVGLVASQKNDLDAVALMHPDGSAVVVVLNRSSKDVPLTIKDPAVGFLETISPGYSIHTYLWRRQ
# Outline: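 Compounds titrated from 0.6 nM upwards against 0.2 nM enzyme in pH 5.9 citric acid/KH2PO4, taurocholate, tween-20; blue fluorogenic substrate 80 uM, 40 min room temperature, stopped and read Ex 365/Em 440 for AC50.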
# [2] = AP1 Signaling Pathway (AID 357); conditions: ME-180 AP-1-bla reporter, EGF-induced, beta-lactamase ratio, 5 h; at 7.69 µM (top of the series) unless noted;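 note: ME-180 reporter cells stimulated with EGF at its EC50 level; % is set by controls: 0 for no effect and ±100 for the full control effect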
# Outline: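 Read-out was the 460nm/530nm emission ratio (excitation 405nm) after CCF4 loading for 2.5 hours at room temperature. Cells carried an AP-1-driven beta-lactamase reporter, were stimulated with EC50 EGF plus compound for 5 hours, and AC50 values came from titrations.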
# [3] = target: Cytochrome P450 1A2 (Homo sapiens) (UniProt P05177); test: p450-cyp1a2 (AID 410; calls by dose curve; note: potency is the fitted concentration of half-maximal effect;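 for activity change, negative = inhibition: -100% = full effect of reference inhibitor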); conditions: recombinant CYP1A2, luciferin-ME demethylation, luminescence; series mostly up to 11.4 µM
# Cytochrome P450 1A2 (Homo sapiens), sequence (P05177 whole entry, looked up): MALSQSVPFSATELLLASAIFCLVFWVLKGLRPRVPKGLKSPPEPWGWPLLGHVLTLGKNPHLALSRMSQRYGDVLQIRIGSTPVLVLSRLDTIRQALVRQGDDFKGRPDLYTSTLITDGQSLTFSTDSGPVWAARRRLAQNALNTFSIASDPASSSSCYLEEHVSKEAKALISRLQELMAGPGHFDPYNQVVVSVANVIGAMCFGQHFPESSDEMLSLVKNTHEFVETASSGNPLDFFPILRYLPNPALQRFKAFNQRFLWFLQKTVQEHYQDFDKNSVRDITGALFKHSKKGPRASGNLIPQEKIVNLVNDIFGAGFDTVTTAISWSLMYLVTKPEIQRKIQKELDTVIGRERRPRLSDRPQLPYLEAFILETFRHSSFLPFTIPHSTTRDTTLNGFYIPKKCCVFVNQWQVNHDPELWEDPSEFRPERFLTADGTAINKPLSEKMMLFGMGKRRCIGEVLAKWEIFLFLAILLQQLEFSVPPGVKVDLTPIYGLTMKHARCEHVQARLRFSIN
# Outline: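 Human CYP1A2 (20nM) demethylated Luciferin-ME at its Km (100uM) in 100mM KPO4. After 10 min compound preincubation, NADPH regeneration ran the reaction 60 min at room temperature. Luciferin was read by luminescence, normalized to 57 uM furafylline.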
# [4] = Stat Signaling Pathway (AID 446); conditions: ME-180 SIE beta-lactamase reporter, IL-6 stimulated, 5 h; at 7.69 µM (top of the series) unless noted;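 note: ME-180 cervical cancer cells given 40 pM IL-6 alongside compound; SIE-controlled beta-lactamase reporter measured as 460/530 nm FRET emission ratio; % is set by controls: 0 for no effect and ±100 for the full control effect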
# Outline: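 ME-180 cells carrying a SIE-driven beta-lactamase reporter are stimulated with 40 pM IL-6 for 5 h at 37C in the presence of compound. The 460/530 nm FRET substrate ratio is read after 2.5 h at RT. Data are normalised to 300 pM IL-6 and to 125 nM JAK inhibitor controls.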
# [5] = target: Glucocorticoid receptor (Homo sapiens) (UniProt P04150); test: GR-GFP Redistribution (AID 450;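 active = compounds whose dose series gives a full or clear partial fitted curve of increased nuclear translocation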; note: potency is the fitted concentration of half-maximal effect); conditions: U2OS GR-GFP nuclear translocation, laser cytometry, 2 h
# Glucocorticoid receptor (Homo sapiens), sequence (P04150 whole entry, looked up, the tested form may be a part): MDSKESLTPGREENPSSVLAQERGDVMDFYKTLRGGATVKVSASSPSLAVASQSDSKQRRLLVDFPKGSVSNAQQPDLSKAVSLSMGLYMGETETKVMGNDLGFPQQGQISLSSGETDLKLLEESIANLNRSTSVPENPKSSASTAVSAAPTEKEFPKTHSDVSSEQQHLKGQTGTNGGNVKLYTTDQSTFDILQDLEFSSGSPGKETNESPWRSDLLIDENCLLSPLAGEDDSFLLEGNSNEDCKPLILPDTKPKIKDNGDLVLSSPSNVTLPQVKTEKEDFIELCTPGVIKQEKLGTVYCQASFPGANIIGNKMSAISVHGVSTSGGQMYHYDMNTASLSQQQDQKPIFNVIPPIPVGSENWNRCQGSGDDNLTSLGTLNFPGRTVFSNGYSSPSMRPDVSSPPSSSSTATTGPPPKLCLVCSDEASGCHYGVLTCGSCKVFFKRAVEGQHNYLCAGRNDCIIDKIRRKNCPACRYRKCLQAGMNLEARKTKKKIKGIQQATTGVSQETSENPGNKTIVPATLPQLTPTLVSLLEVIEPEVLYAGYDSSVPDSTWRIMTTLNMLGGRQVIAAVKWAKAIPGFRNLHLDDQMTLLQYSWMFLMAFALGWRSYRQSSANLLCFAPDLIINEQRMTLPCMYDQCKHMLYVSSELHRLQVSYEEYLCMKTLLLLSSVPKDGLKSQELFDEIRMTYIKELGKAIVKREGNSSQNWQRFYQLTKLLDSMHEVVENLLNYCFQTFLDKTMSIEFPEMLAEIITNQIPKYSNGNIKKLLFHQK
# [6] = target: Glucocorticoid receptor (Homo sapiens) (UniProt P04150); test: GR-EFC Redistribution (AID 451; calls by dose curve; note: potency is the fitted concentration of half-maximal effect); conditions: CHO-K1 GR-EFC translocation, beta-gal luminescence, 2 h
# Outline: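 Translocation of GR-ED fusion to nuclear EA restores b-gal, read by luminescence after 1 h room-temperature detection. Engineered CHO-K1 biosensor cells, 1,000/well, exposed 2 h at 37 C to titrations up to 46 uM final.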
# [7] = target: Mitogen-activated protein kinase 10 (Mus musculus) (UniProt Q61831); test: JNK3 AlphaScreen Assay (AID 530); conditions: JNK3 lysate, c-Jun phosphorylation; series mostly up to 57.1 µM;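 note: kinase came from lysate of stimulated human HepG2 cells; signal reports phosphorylation of biotinylated GST-cJun 1-79 at Ser73 with 10 µM ATP; % is set by controls: 0 for no effect and ±100 for the full control effect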
# Outline: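 Room-temperature AlphaScreen kinase assay; pre-activated HepG2 lysate as JNK3 source, biotin-GST-cJun(1-79) substrate, 10 uM ATP, compound 15 min preincubation.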
# [8] = target: 3',5'-cyclic-AMP phosphodiesterase 4B (Homo sapiens) (UniProt Q07343); test: qHTS Assay for Inhibitors of PDE-IV (AID 607; active = well fitted activation curve with a large enough effect in the main read-out, with a control signal flat, not every such curve was filed as active; note: % of control where 0% means no effect); conditions: HEK293 ACTOne CNG channel cells, membrane potential fluorescence; series mostly up to 22.9 µM
# 3',5'-cyclic-AMP phosphodiesterase 4B (Homo sapiens), sequence (Q07343 whole entry, looked up): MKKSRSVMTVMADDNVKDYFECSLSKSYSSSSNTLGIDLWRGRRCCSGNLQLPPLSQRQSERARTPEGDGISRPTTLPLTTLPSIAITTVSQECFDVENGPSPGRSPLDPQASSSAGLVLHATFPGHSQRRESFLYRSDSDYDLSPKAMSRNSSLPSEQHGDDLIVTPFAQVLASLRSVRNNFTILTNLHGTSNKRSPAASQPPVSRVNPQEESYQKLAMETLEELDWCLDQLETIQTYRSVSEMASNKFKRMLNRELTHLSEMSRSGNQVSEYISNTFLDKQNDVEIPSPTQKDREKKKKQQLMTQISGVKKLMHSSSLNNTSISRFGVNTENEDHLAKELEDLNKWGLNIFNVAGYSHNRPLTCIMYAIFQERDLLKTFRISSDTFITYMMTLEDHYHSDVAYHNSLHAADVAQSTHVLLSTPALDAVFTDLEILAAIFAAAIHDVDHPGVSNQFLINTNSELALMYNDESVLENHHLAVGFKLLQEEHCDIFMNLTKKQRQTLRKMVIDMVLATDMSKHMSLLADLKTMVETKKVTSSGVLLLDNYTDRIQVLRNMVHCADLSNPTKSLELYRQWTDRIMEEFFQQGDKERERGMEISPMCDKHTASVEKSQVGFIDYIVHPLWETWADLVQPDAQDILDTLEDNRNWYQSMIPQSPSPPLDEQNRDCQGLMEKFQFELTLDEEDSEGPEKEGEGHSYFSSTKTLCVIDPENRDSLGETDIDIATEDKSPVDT
# Outline: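 HEK293 ACTOne cells with CNG channel (1000/well), endogenous PDE4; membrane potential dye, compounds up to 22.9 uM final. Fluorescence Ex 535/Em 590; RO 20-1724 (100 uM final) as reference.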
# [9] = NFAT Signaling Pathway (AID 444); conditions: Jurkat NFAT-bla M1, carbachol, beta-lactamase ratio, 5 h; at 7.69 µM (top of the series) unless noted;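 note: carbachol stimulus at about its EC50 of 1 µM final; % is set by controls: 0 for no effect and ±100 for the full control effect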
# Outline: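 Read-out: CCF4 FRET ratio (460 nm/530 nm) after 1 h RT dye loading, used for %activity and AC50 from titration series. Cells: Jurkat NFAT-β-lactamase/M1 line, treated with compound plus 1 uM carbachol for 5 h, 37 °C.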
# [10] = target: Cytochrome P450 2C19 (Homo sapiens) (UniProt P33261); test: qHTS Assay for Inhibitors and Substrates of Cytochrome P450 2C19 (AID 899; active = well fitted curve in the direction sought with a large enough effect; an effect the other way counts as inactive or inconclusive; note: potency is the fitted concentration of half-maximal effect; nearly all actives have a fitted effect of over 60% in size); conditions: recombinant CYP2C19, luciferin-H EGE luminescence; series mostly up to 11.4 µM
# Cytochrome P450 2C19 (Homo sapiens), sequence (P33261 whole entry, looked up): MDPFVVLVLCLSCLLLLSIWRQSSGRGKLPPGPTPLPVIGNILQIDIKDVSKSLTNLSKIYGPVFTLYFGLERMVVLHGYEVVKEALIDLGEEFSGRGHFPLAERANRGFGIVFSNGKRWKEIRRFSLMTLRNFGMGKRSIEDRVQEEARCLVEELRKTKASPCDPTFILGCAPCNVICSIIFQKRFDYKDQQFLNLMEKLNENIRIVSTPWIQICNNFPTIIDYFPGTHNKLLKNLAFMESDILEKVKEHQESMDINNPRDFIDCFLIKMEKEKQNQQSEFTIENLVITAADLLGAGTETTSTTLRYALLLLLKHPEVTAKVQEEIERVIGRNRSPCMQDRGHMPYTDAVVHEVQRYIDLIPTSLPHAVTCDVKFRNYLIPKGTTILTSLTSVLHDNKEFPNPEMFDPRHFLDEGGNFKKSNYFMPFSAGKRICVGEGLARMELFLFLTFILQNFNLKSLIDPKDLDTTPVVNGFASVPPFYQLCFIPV
# Outline: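 Reactions contain 5nM enzyme, 10uM Luciferin-H EGE (KM) and 50mM KPO4; compound preincubates 10 min at 37C, NADPH regeneration starts turnover for 60 min. Luminescence after detection reagent gives activity.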
# [11] = target: Cytochrome P450 3A4 (Homo sapiens) (UniProt P08684); test: qHTS Assay for Activators of Cytochrome P450 3A4 (AID 885; active = well fitted curve in the direction sought with a large enough effect; an effect the other way counts as inactive or inconclusive; note: nearly all actives have a fitted effect of over 65% in size); conditions: recombinant CYP3A4, Luciferin-PPXE luminescence, 60 min; series mostly up to 57.1 µM
# Cytochrome P450 3A4 (Homo sapiens), sequence (P08684 whole entry, looked up): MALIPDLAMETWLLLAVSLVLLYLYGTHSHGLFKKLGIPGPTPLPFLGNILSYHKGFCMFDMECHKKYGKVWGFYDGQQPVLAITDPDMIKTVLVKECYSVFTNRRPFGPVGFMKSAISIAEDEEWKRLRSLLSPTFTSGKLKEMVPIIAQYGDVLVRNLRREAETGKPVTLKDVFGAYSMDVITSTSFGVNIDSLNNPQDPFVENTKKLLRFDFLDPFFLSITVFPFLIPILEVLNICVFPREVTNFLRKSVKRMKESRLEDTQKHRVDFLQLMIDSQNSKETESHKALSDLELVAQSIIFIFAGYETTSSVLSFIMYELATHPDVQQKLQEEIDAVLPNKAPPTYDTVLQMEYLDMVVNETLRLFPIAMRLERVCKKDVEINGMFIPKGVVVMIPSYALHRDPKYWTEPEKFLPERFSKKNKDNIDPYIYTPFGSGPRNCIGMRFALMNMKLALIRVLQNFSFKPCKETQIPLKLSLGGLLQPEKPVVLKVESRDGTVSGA
# Outline: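 Human CYP3A4 (20 nM) with Luciferin-PPXE at 25 uM (its KM) in 200 mM KPO4; 10 min compound preincubation, then NADPH regeneration and 60 min reaction at RT. Luciferin read by luminescence; normalized to 57 uM ketoconazole full inhibition.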
# [12] = target: Cytochrome P450 2D6 (Homo sapiens) (UniProt P10635); test: qHTS Assay for Inhibitors and Substrates of Cytochrome P450 2D6 (AID 891; active = well fitted curve in the direction sought with a large enough effect; an effect the other way counts as inactive or inconclusive; note: potency is the fitted concentration of half-maximal effect; nearly all actives have a fitted effect of over 60% in size); conditions: recombinant CYP2D6, luciferin-ME EGE luminescence; series mostly up to 11.4 µM
# Cytochrome P450 2D6 (Homo sapiens), sequence (P10635 whole entry, looked up): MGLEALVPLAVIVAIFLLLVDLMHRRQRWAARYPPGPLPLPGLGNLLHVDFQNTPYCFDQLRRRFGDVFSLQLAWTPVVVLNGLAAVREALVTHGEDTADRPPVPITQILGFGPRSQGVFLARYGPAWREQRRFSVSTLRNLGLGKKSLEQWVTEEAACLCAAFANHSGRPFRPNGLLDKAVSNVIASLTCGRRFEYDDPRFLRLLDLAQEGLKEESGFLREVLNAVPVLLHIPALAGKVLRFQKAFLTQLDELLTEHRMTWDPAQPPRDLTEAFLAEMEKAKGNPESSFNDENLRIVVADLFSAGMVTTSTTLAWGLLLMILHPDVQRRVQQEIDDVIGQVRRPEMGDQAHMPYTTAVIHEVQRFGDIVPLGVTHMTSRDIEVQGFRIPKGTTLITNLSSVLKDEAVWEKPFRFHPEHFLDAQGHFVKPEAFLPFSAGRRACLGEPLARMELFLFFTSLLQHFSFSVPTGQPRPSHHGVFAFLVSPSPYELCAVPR
# Outline: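 Human CYP2D6 (5 nM) with 30 uM Luciferin-ME EGE (at Km) in 100 mM KPO4, compound preincubated 10 min, then NADPH regeneration system for 60 min at room temperature. Luciferin read by luminescence; normalized to 1.43 uM quinidine.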
# [13] = target: Tyrosyl-DNA phosphodiesterase 1 (Homo sapiens) (UniProt Q9NUW8); test: Confirmation Assay for Inhibitors of Tyrosyl-DNA Phosphodiesterase (TDP1) (AID 489007; active = well fitted curve in the direction sought with a large enough effect; an effect the other way counts as inactive or inconclusive; note: potency is the fitted concentration of half-maximal effect; nearly all actives have a fitted effect of over 40% in size); conditions: recombinant human TDP1 enzymatic activity, dose-response
# Tyrosyl-DNA phosphodiesterase 1 (Homo sapiens), sequence (Q9NUW8 whole entry, looked up): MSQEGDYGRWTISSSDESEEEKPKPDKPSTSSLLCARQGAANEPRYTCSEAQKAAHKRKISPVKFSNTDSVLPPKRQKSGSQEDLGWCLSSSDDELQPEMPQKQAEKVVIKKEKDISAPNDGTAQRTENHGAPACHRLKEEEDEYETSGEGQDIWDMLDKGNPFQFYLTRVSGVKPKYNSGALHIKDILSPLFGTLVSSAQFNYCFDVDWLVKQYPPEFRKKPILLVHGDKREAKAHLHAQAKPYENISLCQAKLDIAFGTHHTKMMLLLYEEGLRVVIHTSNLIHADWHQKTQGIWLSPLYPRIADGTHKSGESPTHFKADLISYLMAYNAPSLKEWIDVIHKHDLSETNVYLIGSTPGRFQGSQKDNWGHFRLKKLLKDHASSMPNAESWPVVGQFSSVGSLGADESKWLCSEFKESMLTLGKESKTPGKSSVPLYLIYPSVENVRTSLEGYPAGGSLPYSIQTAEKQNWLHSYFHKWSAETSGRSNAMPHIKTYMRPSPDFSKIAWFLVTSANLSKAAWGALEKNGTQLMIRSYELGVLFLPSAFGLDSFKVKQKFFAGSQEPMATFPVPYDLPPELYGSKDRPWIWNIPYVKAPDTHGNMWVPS
# Outline: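 Recombinant E. coli-expressed Tdp1 (1 nM final) was preincubated with compounds 15 min at room temperature, then reacted 5 min with 15 nM 5'-biotin/3'-phosphotyrosine-FITC DNA substrate; cleavage read as loss of AlphaScreen signal (10 ug/ml beads, 10 min).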
SMILES,Potency [1] [µM],"activity change, negative = inhibition [2]",Potency [3],"activity, negative = inhibition [4] [%]",Potency [5] [µM],Potency [6] [µM],"activity change, negative = inhibition [7]",outcome [8],"activity change, negative = inhibition [3]","activity change, negative = inhibition [9]",Potency [10],"activity change, positive = activation [11]",Potency [12],Potency [13]
CC(=O)O/C(=C1/C[C@H]2[C@@H]3CC=C4C[C@@H](OC(C)=O)CC[C@]4(C)[C@@H]3CC[C@]2(C)C1=O)C(F)(F)F,> 11.4,-23.8%,5.01 µM (active),-16.9,> 46,> 9.22,-0.565% [at 11.4 µM],inactive,–,–,–,–,–,–
C=C(C)c1ccccc1 (tested in a mixture with another compound),> 11.4,-1.01%,–,-6.96,–,–,-9.26% [at 11.4 µM],inactive,-19.6% [at 2.29 µM],-21.5%,–,–,–,–
FC(F)(F)c1nc2ccc(SSc3ccc4nc(C(F)(F)F)[nH]c4c3)cc2[nH]1,> 11.4,-1.24%,0.501 µM (active),-6.22,> 46,> 9.22,12.4% [at 11.4 µM],inactive,–,–,5.01 µM (active),–,–,–
CN1CCN(c2ccc([N+](=O)[O-])c3[nH]o[n+](=O)c23)CC1,> 11.4,-7.81%,0.398 µM (active),11.3,> 46,> 9.22,-3.28% [at 11.4 µM],inactive,–,–,–,–,–,–
CC[C@H]1CN2CCc3cc(OC)c(OC)cc3[C@H]2C[C@@H]1C[C@H]1NCCc2c1[nH]c1ccc(O)cc21,> 11.4,-118% (active),inactive,–,> 46,> 9.22,-2.73% [at 11.4 µM],inactive,–,-128% (active),–,–,–,–
COc1cc2ccccc2c2cc([N+](=O)[O-])oc12,> 11.4,3.54%,0.126 µM (active),16.1,> 46,> 9.22,16.5% [at 11.4 µM],inactive,–,–,–,–,–,–
C[C@H](CC(C#N)(c1ccccc1)c1ccccc1)N1CCCCC1,> 11.4,17%,–,2.01,> 46,–,1.28% [at 11.4 µM],inactive,7.1% [at 2.29 µM],–,–,-53% [at 11.4 µM],2.51 µM (active),–
O=S(=O)(O)/C(=C\c1ccccc1)c1ccccc1 (tested in a mixture with another compound),> 11.4,4.77%,–,7.2,–,–,4.57% [at 11.4 µM],inactive,-29% [at 2.29 µM],11.5%,–,–,–,–
O=[N+]([O-])c1cc(-c2ccc([As](=O)(O)O)cc2)ccc1[As](=O)(O)O,> 11.4,3.12%,–,1.81,> 46,> 9.22,2.81% [at 11.4 µM],–,-10.9% [at 2.29 µM],–,–,–,–,89.1 µM (active)
O=C(CCN1CC2CCC(CC2)C1)c1cccs1,> 11.4,17.2%,5.01 µM (active),1.61,> 46,> 9.22,0.402% [at 11.4 µM],inactive,–,–,–,–,2 µM (active),–
C[C@H](CN(C)C)C(C#N)(c1ccccc1)c1ccccc1,> 11.4,0.906%,–,4.38,> 46,> 9.22,6.57% [at 11.4 µM],inactive,-3.4% [at 2.29 µM],–,–,-41.5% [at 11.4 µM],–,–
CC1(C)CCC(C)(C)c2c1ccc(O)c2Cc1c(O)ccc2c1C(C)(C)CCC2(C)C,> 11.4,-8.54%,5.01 µM (active),0.741,> 46,> 9.22,-1.06% [at 11.4 µM],inactive,–,–,–,–,–,–
C[As+](C)(c1ccc(Br)c([N+](=O)[O-])c1)c1ccc(Br)c([N+](=O)[O-])c1.O=[N+]([O-])O,> 11.4,10.5%,inactive,–,> 46,> 9.22,-0.633% [at 11.4 µM],inactive,–,-2.2%,–,–,–,–
NS(=O)(=O)C[C-]1C=C[CH]([Sb-]([Cl])([Cl])([Cl])([Cl])[Cl])C=C1.c1ccncc1 (centres undefined),> 11.4,2.96%,inactive,19.7,–,–,4.62% [at 11.4 µM],inactive,–,2.26%,–,–,–,–
CCOC(=O)[C@@H]1[C@@H]2c3ccccc3-c3ccccc3[C@H]2C[C@H]1O,> 11.4,-11.4%,0.631 µM (active),–,> 46,> 9.22,-2.11% [at 11.4 µM],inactive,–,2.27%,2 µM (active),–,–,–
N[C@@H](Cc1cc(Br)c(O)c(Br)c1)C(=O)O,> 11.4,-11.9%,inactive,5.31,> 46,–,1.55% [at 11.4 µM],inactive,–,–,–,–,–,–
